IMPase Li inh: IMPase inhibition in cells with lithium potentiation; CHO-M1 cells, IP1 TR-FRET (IP-One), carbachol + lithium; AID 1457; 210,000 tested, 0.35% active; Potency, µM (series often up to 59.4 µM), without a hit: at the top dose activity, negative = IMPase inhibition, usual class: inhibitors;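 note: IP1 builds up when IMPase is blocked and the TR-FRET signal falls; potency is the fitted concentration of half-maximal effect; plate controls were basal vehicle for no effect and high inhibitor control for full effect; nearly all actives have a fitted effect of over 50% in size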
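CHO-M1, 2000 cells/well, 16–30 h culture; cpd + low Li+, 30 min 37C; lysis with d2-IP1/Eu-anti-IP1 Ab, 10 min RT; TR-FRET 665/620 ratio and 620 channel; AC50 via Hill.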
ERK EGF inh: blocks ERK signaling stimulated by EGF. HEK293-V1b, EGF-stimulated phospho-ERK AlphaScreen. Potency, µM (doses to about 11.5 µM), for inactives: at the top dose activity change, negative = inhibition, usual class: inhibitors. 130,000 tested, 0.41% active;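 note: potency is the fitted concentration of half-maximal effect; plate controls were stimulated vehicle wells for no effect and unstimulated vehicle basal for full effect; nearly all actives have a fitted effect of over 55% in size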
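In this qHTS, HEK293 cells with stable type-1 vasopressin (V1b) receptor were exposed to compound at 37C for 30 min, stimulated 5 min with EGF at 25 nM, lysed, and probed for phospho-ERK by AlphaScreen.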
NPSR antag: blocks cAMP signaling of the human neuropeptide S receptor; CHO-NPSR cells, cAMP TR-FRET, antagonist mode; Q6W5P4; Potency, µM (doses to about 38.3 µM), for the others: at the top dose activity change, negative = inhibition, actives largely listed as inhibitors; 220,000 tested, 1% active; note: potency is the fitted concentration of half-maximal effect; % is set by controls: 0 for no effect and ±100 for the full control effect; nearly all actives have a fitted effect of over 50% in size
HTT cytoprotect: protects HTT-Q103 PC12 cells, measured by ATP. AID 1471. PC12 HTT-Q103 induced, cytoprotection, ATP luminescence, 40 h. Potency, µM (series often up to 56.4 µM), for inactives: cytoprotection (ATP increase), actives largely listed as activators. 230,000 tested, 0.14% active; note: potency is the fitted concentration of half-maximal effect; % of control where 0% means no effect; nearly all actives have a fitted effect of over 45% in size
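Readout: ATPlite luminescence (ATP level). Model: stable PC12, inducible Htt exon1 Q103-GFP. Inducer: tebufenozide, 100 nM final. Compounds: dose series. No G418 in medium.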
HTT aggregate: inhibitors of mutant huntingtin aggregate formation in PC12 cells; PC12 HttQ103-GFP aggregates, Acumen cytometry, 40 h; Potency, µM (titrated, usually from 46.1 µM), without a hit: top-dose activity change, negative = inhibition, hits mostly inhibitors; 220,000 tested, 1.1% active; note: potency is the fitted concentration of half-maximal effect; % is set by controls: 0 for no effect and ±100 for the full control effect; nearly all actives have a fitted effect of over 60% in size
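Aggregate formation scored by laser-scanning cytometer (488 excitation, 500–530 emission) in lysed PC12 cells expressing Q103-GFP after 100 nM tebufenozide induction; library tested in dose series, with ATPLite reagent added in the multiplex.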
pERK EGF inh: reduces EGF-stimulated ERK phosphorylation in HEK293 cells; Potency, µM (highest dose often 57.5 µM), inactives show at the highest dose activity change, negative = inhibition, most hits filed as inhibitors; HEK293 EGF-stimulated ERK phosphorylation, AlphaScreen; 60 tested, 60% active; shares compounds with ERK EGF inh; AID 1725
cRaf kinase inh: c-Raf inhibition, ERK pathway follow-up; shares compounds with ERK EGF inh; c-Raf kinase inhibition, homogeneous biochemical assay; activity change, negative = inhibition, % at 76.9 µM; 70 tested, under 10 active; AID 1728
MEK1 kinase inh: blocks human MEK1 kinase activity in ERK pathway follow-up; homogeneous MEK kinase activity assay, ERK pathway; Potency, µM (series often up to 76.9 µM), inactives show top-dose activity change, negative = inhibition, most hits filed as inhibitors; 70 tested, under 10 active; shares compounds with ERK EGF inh
Target sequence (Q02750 whole entry, looked up): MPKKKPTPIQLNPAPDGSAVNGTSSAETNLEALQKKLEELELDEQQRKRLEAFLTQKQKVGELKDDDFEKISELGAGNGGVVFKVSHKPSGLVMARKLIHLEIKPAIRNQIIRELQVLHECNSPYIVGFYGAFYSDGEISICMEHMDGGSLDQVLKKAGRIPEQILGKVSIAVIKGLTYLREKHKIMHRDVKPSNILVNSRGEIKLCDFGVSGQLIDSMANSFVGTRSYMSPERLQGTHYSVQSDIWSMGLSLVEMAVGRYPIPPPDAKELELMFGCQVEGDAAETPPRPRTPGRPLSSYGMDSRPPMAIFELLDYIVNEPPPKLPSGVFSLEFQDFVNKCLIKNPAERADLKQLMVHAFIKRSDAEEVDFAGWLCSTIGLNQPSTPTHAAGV
* = called active by the depositor; [ ] = another dose, or the depositor's remark. Rows were chosen to be rich in hits. Some 1.9% of all compounds tested hit in one or more screens of this group. Calls come from the whole dose curve; as a rule, active = well fitted curve in the direction sought with a large enough effect; inconclusive = small, poorly fitted or top-dose-only effect, or another doubt; inactive = no such curve, though single readings can be large; an effect the other way counts as inactive or inconclusive.

For CCCn1c(-c2ccc(F)cc2)nc2c(NCCCN(C)C)nc(C)nc21 the results were IMPase Li inh -11%, ERK EGF inh -3% and HTT cytoprotect 5%.
Cc1ccc(-c2nnc(N3CCN(C(=O)COc4cccc(C)c4)CC3)c3ccccc23)cc1 was read as ERK EGF inh 40µM*, NPSR antag inconclusive, HTT cytoprotect -10%[10 µM] and HTT aggregate 9%[9.22 µM].
Cc1nc2ccccc2nc(=O)c1NNc1ccccc1 was read as IMPase Li inh -1%, NPSR antag -15%, HTT cytoprotect 11%[10 µM], HTT aggregate inconclusive, pERK EGF inh 14µM*, cRaf kinase inh -6 and MEK1 kinase inh -2%.
CCCc1cc(=O)oc2cc(C)cc(O)c12 was read as IMPase Li inh 1%[38.3 µM], NPSR antag 7%[46.1 µM], HTT cytoprotect -48%[10 µM] and HTT aggregate inconclusive.
CCOC(=O)COc1ccccc1/C=C\[N+](=O)[O-] was read as IMPase Li inh 21%, ERK EGF inh inconclusive, NPSR antag 7.9µM*, HTT cytoprotect -32%[10 µM] and HTT aggregate -11%.
CS(=O)(=O)CCNCc1nc(-c2ccc3ncnc(Nc4ccc(OCc5cccc(F)c5)c(Cl)c4)c3c2)cs1 was read as IMPase Li inh -2%, ERK EGF inh 1µM*, HTT cytoprotect -70%, pERK EGF inh 0.71µM*, cRaf kinase inh -10 and MEK1 kinase inh -13%.
Screening COc1ccccc1-c1cc(C(=O)Nc2ccc(F)cc2F)no1 returned IMPase Li inh 8.9µM*, NPSR antag inconclusive, HTT cytoprotect -50% and HTT aggregate 7%.
Cn1nc(C(F)(F)F)c(/C=N/OC(=O)c2ccccc2)c1SCc1ccc(Cl)cc1 was read as IMPase Li inh 11%[38.3 µM], NPSR antag -34%[46.1 µM], HTT cytoprotect -89% and HTT aggregate inconclusive.
For CCC(C)O (centres undefined) the results were IMPase Li inh 15% and HTT cytoprotect 13%.
`COC(=O)NC(CC(C)=O)c1ccc(F)cc1` (centres undefined) gave HTT cytoprotect -14%[10 µM].
For CC(=O)N1CCC(=NNc2nc3ccccc3s2)CC1 the results were IMPase Li inh 0%, ERK EGF inh inconclusive, NPSR antag 2%, HTT cytoprotect -19%, HTT aggregate -25%, pERK EGF inh inconclusive, cRaf kinase inh inconclusive and MEK1 kinase inh -4%.
For CC1CC(C)CN(S(=O)(=O)c2ccc(C(=O)Nc3nnc(-c4cccs4)o3)cc2)C1 (centres undefined) the results were IMPase Li inh 3%[38.3 µM], NPSR antag -9%[46.1 µM], HTT cytoprotect -71% and HTT aggregate 7.9µM*.
`COc1ccc(-c2nnc(SCc3ccccc3F)o2)cc1OC` gave IMPase Li inh 3%[38.3 µM], NPSR antag -29%[46.1 µM], HTT cytoprotect -25%[10 µM] and HTT aggregate inconclusive.
`Cc1ccc2nc(=O)c(NNc3ccccc3)cnc2c1` gave IMPase Li inh 4%, ERK EGF inh 14µM*, NPSR antag -21%, HTT aggregate 25%, cRaf kinase inh -16 and MEK1 kinase inh 4%.
For c1csc(-c2nn3c(-c4ccncc4)nnc3s2)c1 the results were IMPase Li inh -2%[38.3 µM], NPSR antag -13%[46.1 µM], HTT cytoprotect 0%[0.074 µM] and HTT aggregate 1%.
`O=c1oc2cc(O)ccc2cc1-c1ccc2c(c1)OCCO2` gave IMPase Li inh -15%, ERK EGF inh 1% and HTT cytoprotect -237%.
Cn1nc(-c2ccc(Cl)cc2)nc2c(=O)n(C)c(=O)nc1-2 was read as IMPase Li inh 12%[38.3 µM], ERK EGF inh inconclusive, NPSR antag 1µM*, HTT cytoprotect -96%, HTT aggregate inconclusive, pERK EGF inh inconclusive, cRaf kinase inh inconclusive and MEK1 kinase inh inconclusive.
For CC(=O)S[C@@H]1CC2=CC(=O)CC[C@@]2(C)[C@H]2CC[C@]3(C)[C@H](CC[C@@]34CCC(=O)O4)[C@H]12 the results were HTT cytoprotect -10%[1.9 µM].
For Cc1ccc(Nc2ncnc3sc(C)c(C)c23)cc1C the results were IMPase Li inh inconclusive, NPSR antag inconclusive, HTT cytoprotect -23%, HTT aggregate -18%, pERK EGF inh 11µM*, cRaf kinase inh inconclusive and MEK1 kinase inh -1%.
For Cn1c(=O)c(CCc2ccccc2)nc2cnc(N3CCOCC3)nc21 the results were IMPase Li inh -9% and HTT cytoprotect inconclusive.
`O=c1[nH]ncc2ccccc12` gave IMPase Li inh -14% and HTT cytoprotect -48%.
`COc1cc2ncnc(Nc3ccc(F)c(Cl)c3)c2cc1OCCCN1CCOCC1` gave IMPase Li inh 18%, HTT cytoprotect -107%, HTT aggregate -34%, cRaf kinase inh -23 and MEK1 kinase inh 4%.
For CSc1cccc(NC(=O)/C=C/c2cccc(Cl)c2)c1 the results were IMPase Li inh 16%, ERK EGF inh 9%, NPSR antag -31% and HTT aggregate 16µM*.
For Cc1cccc(/C=N\NC(=O)c2ccc(Cl)cc2)c1O the results were IMPase Li inh 5%, ERK EGF inh 4%, NPSR antag -9%, HTT cytoprotect -82%[10 µM] and HTT aggregate 0.45µM*.
Screening CCCc1cc(COC)c(C#N)c(=O)[nH]1 returned IMPase Li inh -4% and HTT cytoprotect -7%[10 µM].
For CC1=CC(=O)c2c(O)ccc(O)c2C1=O the results were IMPase Li inh 24%, ERK EGF inh inconclusive, NPSR antag inconclusive, HTT cytoprotect 8%[10 µM] and HTT aggregate -8%[9.22 µM].
`C=C(NCc1ccccc1)c1ccccc1O` gave HTT cytoprotect -7% and HTT aggregate 2%.
For CCc1cccc(C)c1NC(=O)CSc1nc2ccc(N3C(=O)c4ccccc4C3=O)cc2s1 the results were IMPase Li inh 16µM*, NPSR antag 9%[46.1 µM], HTT cytoprotect -1% and HTT aggregate 22%.

Compound activity (PubChem)
